Vaccinia Venus: inhibitors of vaccinia virus (Venus reporter); Vaccinia virus Venus reporter expression, fluorescence; Potency, µM (doses to about 36.5 µM), usual class: inhibitors; 0.46% of 330,000 active; calls by dose curve; tested in A549 cells; further: nearly all actives have a fitted effect of over 30% in size
Vaccinia mCherry: vaccinia inhibition (mCherry reporter). Vaccinia virus mCherry reporter infection, fluorescence. Potency, µM (series often up to 36.5 µM), actives largely listed as inhibitors. 0.63% of 310,000 active. AID 720579; calls by dose curve; tested in A549 cells; further: nearly all actives have a fitted effect of over 35% in size
Shiga inhibitor: Shiga toxin inhibition. Vero cells, Shiga toxin protein synthesis inhibition reporter. inhibition, % at 38.7 µM. 9.2% of 290,000 active; in the data active means inhibition mostly above about 28%, no sharp cut-off; inactive means mostly below about 43%
LASV entry inh: blocks Lassa virus binding to or entry into cells | Lassa virus pseudotype entry inhibition, cell reporter | Potency, µM (doses to about 37.9 µM), actives largely listed as inhibitors | 1.2% of 300,000 active; calls by dose curve; tested in HEK293 cells; further: nearly all actives have a fitted effect of over 50% in size
Cycloheximide cs: counter-screen for Shiga toxin inhibitors: cycloheximide protein synthesis inhibition. cell reporter, cycloheximide protein synthesis inhibition counterscreen. max response, %. 12% of 300,000 active; in the data active means max response mostly above about 13%, no sharp cut-off; inactive means mostly below about 14%; further: read at 38.3 µM for the half of the compounds with a filed dose
MARV entry inh: inhibitors of Marburg virus binding or cell entry; 1.8% of 300,000 active; Marburg virus pseudotyped entry inhibition, cell reporter; Potency, µM (highest dose often 37.8 µM), usual class: inhibitors; calls by dose curve; tested in HEK293 cells
A number is an active result; n = inactive; u = inconclusive; x = no result given; + = active, no number. Shown is part of a subset that was picked to be rich in hits.

SMILES	Vaccinia Venus	Vaccinia mCherry	Shiga inhibitor	LASV entry inh	Cycloheximide cs	MARV entry inh
N/C(=N\OC(=O)c1ccoc1)c1ccc(Br)cc1	x	x	90	x	74	x
COc1ccc(Nc2nc(-c3cccs3)cs2)cc1	x	x	42	n	41	u
O=C(NC1CCCCC1)c1n[nH]c2c1CCCCC2	n	n	x	x	x	x
CSCC[C@H](NC(=O)[C@@H]1Cc2ccccc2CN1)C(=O)Nc1ccc2c(c1)OCO2	n	u	n	u	48	n
CN1CCN(c2nc3c(S(=O)(=O)c4ccc(Cl)cc4)nnn3c3ccsc23)CC1	u	u	x	n	x	x
COC(=O)C1CCN(C(=O)COC(=O)COc2ccc(C#N)cc2)CC1	n	n	n	n	n	n
CCCC(=O)Nc1ccc2nc(SCC(=O)Nc3ccc(N4CCOCC4)c(Cl)c3)sc2c1	u	x	150.3	u	52.1	u
Cc1ccccc1Nc1nc2nonc2nc1N1CCOCC1	n	n	n	n	n	u
O=C(Cc1ccc(OCc2ccccc2)cc1)NCc1ccc2c(c1)OCO2	n	n	x	x	x	x
O=C(CN1CCN(S(=O)(=O)c2cc(Cl)ccc2Cl)CC1)Nc1cccc(F)c1	n	n	x	n	x	x
Cc1nn(-c2ccccc2)c(C)c1/C=N/NC(=O)c1cc(C2CC2)[nH]n1	n	x	n	n	13.9	u
CCCC(=O)NC1CCCc2c1cnn2-c1ccc(C)c(C)c1 (stereo unspecified)	x	x	n	x	20	x
CCOC(=O)CN1C(=O)[C@@]2(C[C@@H](C)C[C@@H](C)O2)c2ccccc21	x	x	x	x	x	n
Cc1ccc(C(=O)O/N=C(\N)c2ccc(Br)cc2)cc1C	x	x	130	n	42	n
Cc1ccc(C(=O)NC2CC3CCCC(C2)N3Cc2ccccc2)cc1 (stereo unspecified)	n	n	n	n	n	n
Cc1cc2c(cc(C(=O)OCC(=O)NC3CCCCC3)n2C)o1	n	n	x	n	x	n
C[C@]12c3[nH]c4ccc(Cl)cc4c3CCN1C(=O)[C@@H](CC(=O)NCc1ccco1)C[C@@H]2C(=O)N1CCOCC1	u	n	x	x	x	n
CC(=O)OCc1c(C(F)(F)F)nn(C)c1Oc1ccccc1	x	x	n	n	n	n
CCOC(=O)c1ccc(CN(Cc2ccc(F)cc2)S(=O)(=O)c2cc(C(=O)Nc3ccccc3CC)ccc2F)cc1	n	n	x	n	x	x
O=C1C(=O)N(c2ccccn2)C(c2cccc([N+](=O)[O-])c2)/C1=C(/O)c1ccc(Br)cc1 (stereo unspecified)	x	x	x	x	n	x
CSCCC(NC(=O)c1ccccc1Cl)C(=O)NNC(=O)c1ccncc1 (stereo unspecified)	n	n	x	n	x	n
O=C(O)c1cccc(COc2ccc3c(c2)CCC3)c1	n	n	n	0.366µM	35.3	u
COc1cc(F)ccc1-c1csc(C(NC(C)=O)c2cccc(F)c2)n1 (stereo unspecified)	n	n	x	x	x	x
O=C(/C=C/c1ccc2c(c1)OCO2)Nc1cccnc1	n	n	91	x	36	x
O=C1C(NS(=O)(=O)c2cccs2)=C(N2CCN(c3ccccc3)CC2)C(=O)c2ccccc21	n	x	44	u	n	n
SMILES	Vaccinia Venus	Vaccinia mCherry	Shiga inhibitor	LASV entry inh	Cycloheximide cs	MARV entry inh
Cc1ccc2c(c1)c1c3n2CCN(C(=O)c2ccc(C(F)(F)F)cc2)C3CCC1 (stereo unspecified)	n	n	x	n	x	n
Cc1oc(C(=O)Nc2ccc(O)cc2)cc1COc1ccccc1	n	n	38	20µM	16	u
CCCCN(CCC#N)c1ccc(/C=C/c2ccnc3ccccc23)cc1	n	u	x	x	x	x
NNC(=O)c1ccc(COc2cccc3cccnc23)cc1	n	u	n	n	32	n
CCCOc1ccc(/C=C/C(=O)NC2CCCCC2)cc1	n	n	n	u	n	u
CC(OC(=O)c1cccc(-n2cnnn2)c1)C(=O)NCc1ccccc1 (stereo unspecified)	n	n	x	n	x	n
COc1ccc(C(CNC(=O)COc2ccc(F)cc2Br)N2CCCC2)cc1 (stereo unspecified)	n	n	n	x	n	4.5µM
Cc1ccc(C(=O)NCCn2ccc3ccccc32)cc1[N+](=O)[O-]	n	n	80.0	n	34.7	u
CN1CCc2c(sc(NC(=O)c3ccc4ccccc4c3)c2C(N)=O)C1	x	x	91.8	x	48.8	x
CCC(=O)c1cn([C@H](CCC(OC)OC)CC(=O)OC(C)(C)C)cc1CC	n	n	x	x	x	x
O=C(CSc1nnc(-c2ccccn2)o1)Nc1ccccc1Cl	n	n	71	x	33	u
C/C(=N\NS(=O)(=O)c1ccccc1)c1ccc2c(c1)OCO2	n	n	n	n	12	n
O=C(Cn1c(O)c(/C=C2\C=Nc3ccccc32)sc1=O)Nc1ccc2c(c1)OCO2	n	n	n	n	29.2	n
CCCCNc1ncnc2c1cnn2-c1ccc(Cl)cc1	n	n	72	x	51	x
COc1ccc(C(=O)C=Cc2ccc(OCc3ccccc3)c(OC)c2)cc1OC	11.2µM	u	x	x	x	x
CC1C(=O)NN=C1C(=O)N/N=C/c1cccs1 (stereo unspecified)	n	n	86	x	19	x
O=C(NC1=NCCS1)c1csc2ccccc12	n	n	59	u	39	n
CN(CC(=O)Nc1c(F)cccc1F)Cc1cccs1	n	n	n	n	14	n
Cn1c(NCc2ccccc2Cl)nc2ccccc21	n	n	x	x	x	x
CC(=O)N1CCN(C(=O)CSc2cc(C)c(Br)cc2C)CC1	n	n	48	n	34	n
COC(=O)[C@](O)(c1c[nH]c2ccccc12)C(F)(F)F	x	x	x	x	x	n
CCCCNC(=O)CO/N=C(\C)c1cc2ccccc2o1	n	n	77	n	54	n
C/C(=N\OC(=O)NC1CCCCC1)c1sc(-c2ccccc2)nc1C	x	x	n	u	n	u
CN(c1ccccc1)S(=O)(=O)c1ccc(NC(=O)c2ccc(F)cc2)cc1	n	n	x	u	x	18µM
Cc1cc(C)c(C(=O)COC(=O)c2ccc([N+](=O)[O-])o2)cc1C	n	n	n	n	n	n
SMILES	Vaccinia Venus	Vaccinia mCherry	Shiga inhibitor	LASV entry inh	Cycloheximide cs	MARV entry inh
Cn1c(SCCSc2nnc(-c3ccccc3)n2C)nnc1-c1ccccc1	x	x	n	x	n	n
Fc1ccc(COc2cccc(CNCc3ccncc3)c2)cc1	n	n	n	n	n	6.31µM
CCN1CCN(c2nc3c(C)cccn3c(=O)c2C=C(C#N)C#N)CC1	x	x	n	x	n	x
Cc1cccc(-c2noc(CCc3ccccc3)n2)c1	n	n	81	x	40	x
CC(=O)Nc1cc(O)c2nonc2c1O	3.5µM	11µM	x	x	x	x
O=C(Nc1ccc(F)cc1F)C1CCN(C(=O)c2ccc(Br)cc2)CC1	n	n	n	x	n	x
O=C(Cc1cccc(NC(=O)C2CCN(C(=O)C3CCCCC3)CC2)c1)Nc1cccc(C(=O)N2CCOCC2)c1	n	n	x	x	x	x
COc1ccccc1C(=O)Nc1cccc(SC)c1	x	x	66	n	33	n
O=C(N/N=C/c1ccncc1)c1ccc(NS(=O)(=O)c2cccs2)cc1	n	n	n	n	n	u
